# Counter-ions that a name gives are not always drawn. ± gives the standard deviation of the averaged measurements.
# Legend:
# Assay in all cases: growth (OD600 after 10 h); higher = more growth (less inhibition)
# [1] = test system: E. coli TESEC Alr+ wild-type control; details: compound 0.1 mM; raw OD600 reference: median of DMSO wells 0.241, cell-free background 0.041
# Method: (§1)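 TESEC Mtb Alr E. coli, or the Alr+ wild-type control, in 384-well plates with Prestwick library compounds at 0.1 mM and 1% DMSO, across arabinose induction levels of 1E3 to 1E7 nM. Growth is read as OD600 after 10 h at 37 °C in triplicate biological replicates.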
# E. coli TESEC Mtb Alr [2] = details: compound 0.1 mM
# Method: as §1
# E. coli TESEC Mtb Asd = details: compound 0.1 mM
# Method: (§2)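 TESEC E. coli strains in which the native enzyme is deleted and replaced by arabinose-inducible Mtb Asd, DapB, CysH or TrpD, each grown in its selective medium. Strains were screened against the Prestwick library at 0.1 mM and 1% DMSO in 384-well format at low and high arabinose induction. Growth is read as OD600 after 10 h in triplicate.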
# E. coli TESEC Mtb DapB = details: compound 0.1 mM
# Method: as §2
# E. coli TESEC Mtb Alr [3] = details: compound 0.1 mM; remark: listed apart in the source
# Method: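 TESEC Mtb Alr E. coli (ΔaraC ΔtolC ΔentC Δalr ΔdadX, arabinose-inducible Mtb Alr) or the Alr+ wild-type control strain, grown in defined M9-fructose medium without D-alanine in 96-well plates with Prestwick library compounds at 0.1 mM and 1% DMSO. Low Alr induction is 0.1 µM arabinose and high induction is 10 mM arabinose.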
# [4] = arabinose 1000 nM, raw OD600 reference: median of DMSO wells 0.294, cell-free background 0.041
# [5] = arabinose 10000 nM, raw OD600 reference: median of DMSO wells 0.264, cell-free background 0.041
# [6] = arabinose 100000 nM, raw OD600 reference: median of DMSO wells 0.201, cell-free background 0.041
# [7] = arabinose 1000000 nM, raw OD600 reference: median of DMSO wells 0.193, cell-free background 0.041
# [8] = arabinose 10000000 nM, raw OD600 reference: median of DMSO wells 0.146, cell-free background 0.041
# [9] = arabinose induction (level): High, raw OD600 reference: median of DMSO wells 0.331, cell-free background 0.041
# [10] = arabinose induction (level): Low, raw OD600 reference: median of DMSO wells 0.417, cell-free background 0.041
# [11] = arabinose induction (level): High, raw OD600 reference: median of DMSO wells […], cell-free background 0.041
# [12] = arabinose induction (level): Low, raw OD600 reference: median of DMSO wells 0.227, cell-free background 0.041
# [13] = arabinose 100 nM, raw OD600 reference: median of DMSO wells 0.413, cell-free background 0.052
# [14] = arabinose 10000000 nM, raw OD600 reference: median of DMSO wells […], cell-free background 0.052
Compound,growth [1],growth (E. coli TESEC Mtb Alr [2]; [4]),growth (E. coli TESEC Mtb Alr [2]; [5]),growth (E. coli TESEC Mtb Alr [2]; [6]),growth (E. coli TESEC Mtb Alr [2]; [7]),growth (E. coli TESEC Mtb Alr [2]; [8]),growth (E. coli TESEC Mtb Asd; [9]),growth (E. coli TESEC Mtb Asd; [10]),growth (E. coli TESEC Mtb DapB; [11]),growth (E. coli TESEC Mtb DapB; [12]),growth (E. coli TESEC Mtb Alr [3]; [13]),growth (E. coli TESEC Mtb Alr [3]; [14])
Cc1cc(/C=C/c2ccc3cc(N(C)C)ccc3[n+]2C)c(C)n1-c1ccccc1 [Pyrvinium pamoate],0.0976 ± 0.0031,0.0602 ± 0.0021,0.0614 ± 0.0072,0.0747 ± 0.009,0.0511 ± 0.00066,0.0872 ± 0.0092,0.071 ± 0.00096,0.0642 ± 0.0028,0.0704 ± 0.0048,0.0798 ± 0.011,0.142 ± 0.013,0.162 ± 0.025
CN1C(=O)OC(C)(C)C1=O [Trimethadione],0.242 ± 0.0071,0.283 ± 0.0076,0.269 ± 0.012,0.202 ± 0.014,0.185 ± 0.0082,0.1382 ± 0.00081,0.297 ± 0.098,0.409 ± 0.037,0.193 ± 0.0086,0.229 ± 0.042,0.423 ± 0.011,0.344 ± 0.02
Cc1c(-c2ccccc2)oc2c(C(=O)OCCN3CCCCC3)cccc2c1=O [Flavoxate hydrochloride],0.139 ± 0.0069,0.171 ± 0.0084,0.248 ± 0.0097,0.145 ± 0.0026,0.105 ± 0.0025,0.139 ± 0.0023,0.217 ± 0.06,0.381 ± 0.04,0.168 ± 0.011,0.234 ± 0.12,0.398 ± 0.015,0.262 ± 0.019
CCCCCN(CCCCC)C(=O)C(CCC(=O)O)NC(=O)c1ccc(Cl)c(Cl)c1 (centres undefined) [Lorglumide sodium salt],0.152 ± 0.0035,0.158 ± 0.01,0.114 ± 0.0014,0.158 ± 0.0084,0.0691 ± 0.00087,0.125 ± 0.0012,0.194 ± 0.019,0.162 ± 0.0069,0.153 ± 0.015,0.243 ± 0.015,0.302 ± 0.17,0.161 ± 0.025
COc1c(O[C@@H]2O[C@H](CO)[C@@H](O)[C@H](O)[C@H]2O)cc2c(c1OC)-c1ccc(SC)c(=O)cc1[C@@H](NC(C)=O)CC2 [Thiocolchicoside],0.254 ± 0.01,0.307 ± 0.0068,0.275 ± 0.0073,0.229 ± 0.023,0.186 ± 0.0019,0.149 ± 0.0088,0.271 ± 0.091,0.291 ± 0.082,0.206 ± 0.024,0.236 ± 0.015,0.414 ± 0.011,0.35 ± 0.023
CCn1cc(C(=O)O)c(=O)c2cnc(N3CCCC3)nc21 [Piromidic acid],0.228 ± 0.0041,0.314 ± 0.026,0.267 ± 0.0056,0.161 ± 0.019,0.182 ± 0.0092,0.145 ± 0.0049,0.288 ± 0.037,0.432 ± 0.015,0.208 ± 0.016,0.239 ± 0.025,0.12 ± 0.021,0.105 ± 0.015
CCOC(=O)C(C)(C)Oc1ccc(Cl)cc1 [Clofibrate],0.237 ± 0.0033,0.287 ± 0.0062,0.268 ± 0.0049,0.19 ± 0.013,0.194 ± 0.0078,0.137 ± 0.0052,0.279 ± 0.041,0.415 ± 0.043,0.19 ± 0.015,0.236 ± 0.041,0.4111 ± 0.0031,0.325 ± 0.0033
CCn1cc(C(=O)O)c(=O)c2cc(F)c(N3CCNC(C)C3)c(F)c21 (centres undefined) [Lomefloxacin hydrochloride],0.04153 ± 0.0004,0.0411 ± 0.00064,0.03993 ± 0.00021,0.0417 ± 0.00042,0.03983 ± 0.00025,0.04157 ± 0.00015,0.04757 ± 0.00021,0.0494 ± 0.0013,0.0491 ± 0.0012,0.0483 ± 0.0006,0.0534 ± 0.0016,0.0512 ± 0.0011
O=S(=O)(O)CCS [Mesna],0.2377 ± 0.0019,0.282 ± 0.0091,0.28 ± 0.0078,0.193 ± 0.012,0.206 ± 0.016,0.13 ± 0.0052,0.341 ± 0.079,0.371 ± 0.058,0.204 ± 0.009,0.214 ± 0.046,0.4246 ± 0.0021,0.337 ± 0.0046
CC(CN(C)C)CN1c2ccccc2CCc2ccccc21 (centres undefined) [Trimipramine maleate salt],0.167 ± 0.0021,0.204 ± 0.012,0.3 ± 0.0057,0.184 ± 0.013,0.15 ± 0.0042,0.156 ± 0.0021,0.141 ± 0.019,0.267 ± 0.046,0.195 ± 0.035,0.219 ± 0.027,0.395 ± 0.0065,0.337 ± 0.0056
CN(C)CC/C=C1/c2ccccc2Sc2ccc(Cl)cc21 [Chlorprothixene hydrochloride],0.0398 ± 0.0002,0.0409 ± 0.001,0.03943 ± 0.00032,0.04043 ± 0.00038,0.042 ± 0.0051,0.0425 ± 0.00068,0.0468 ± 0.00058,0.0472 ± 0.0011,0.0467 ± 0.00076,0.0463 ± 0.00046,0.41 ± 0.0049,0.0664 ± 0.0082
COc1c(N2C[C@@H]3CCCN[C@@H]3C2)c(F)cc2c(=O)c(C(=O)O)cn(C3CC3)c12 [Moxifloxacin],0.04227 ± 0.00025,0.04077 ± 0.00035,0.0401 ± 0.0003,0.0415 ± 0.0005,0.04013 ± 0.00012,0.0446 ± 0.0054,0.0511 ± 0.0029,0.052 ± 0.0016,0.04903 ± 0.00038,0.04933 ± 0.00035,0.05287 ± 0.00031,0.0516 ± 0.0013
CC(C)(C)NCC(O)c1cc(O)cc(O)c1 (centres undefined) [Terbutaline hemisulfate],0.251 ± 0.0065,0.301 ± 0.0057,0.265 ± 0.0072,0.238 ± 0.047,0.1766 ± 0.0011,0.163 ± 0.0049,0.293 ± 0.03,0.385 ± 0.042,0.226 ± 0.004,0.221 ± 0.013,0.402 ± 0.0092,0.354 ± 0.026
Nc1ccc(S(=O)(=O)Nc2ccnn2-c2ccccc2)cc1 [Sulfaphenazole],0.231 ± 0.0032,0.236 ± 0.0082,0.1522 ± 0.0011,0.197 ± 0.031,0.0993 ± 0.0064,0.149 ± 0.0051,0.335 ± 0.033,0.354 ± 0.0096,0.163 ± 0.016,0.174 ± 0.03,0.429 ± 0.0073,0.233 ± 0.15
CCN(CCCCOC(=O)c1ccc(OC)c(OC)c1)C(C)Cc1ccc(OC)cc1 (centres undefined) [Mebeverine hydrochloride],0.157 ± 0.004,0.231 ± 0.0024,0.243 ± 0.0072,0.18 ± 0.0066,0.125 ± 0.0057,0.165 ± 0.0094,0.197 ± 0.026,0.396 ± 0.046,0.166 ± 0.012,0.252 ± 0.032,0.4063 ± 0.003,0.311 ± 0.0053
Oc1c(I)cc(Cl)c2cccnc12 [Clioquinol],0.0473 ± 0.0055,0.0429 ± 0.0016,0.0409 ± 0.00085,0.0461 ± 0.0025,0.0417 ± 0.00053,0.0513 ± 0.0023,0.0601 ± 0.0098,0.0661 ± 0.016,0.0573 ± 0.0004,0.0551 ± 0.0021,0.0741 ± 0.02,0.0669 ± 0.011
Cc1onc(-c2ccccc2Cl)c1C(=O)N[C@@H]1C(=O)N2[C@@H]1SC(C)(C)[C@@H]2C(=O)O [Cloxacillin sodium salt],0.2567 ± 0.0017,0.288 ± 0.018,0.267 ± 0.005,0.217 ± 0.025,0.183 ± 0.0023,0.144 ± 0.0071,0.32 ± 0.051,0.41 ± 0.046,0.162 ± 0.01,0.208 ± 0.015,0.417 ± 0.0066,0.344 ± 0.014

# — the supplement of paper PMC9262897, “Low-cost anti-mycobacterial drug discovery using engineered E. coli” (Nature Communications, 2022)
